According to PubChem BioAssay (NCI):
This is part of a sample that, as a whole, favours compounds with a hit. Of some 79,000 tested, about 15% had one in any assay. Calls of active or inactive are those of the source. Rule as the data show it: active = growth inhibition above about 70%; inactive = the rest.

What was measured:
[1] = NCI Yeast Anticancer Drug Screen. Data for the rad50 strain (AID 155);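 also: 0% = growth of vehicle-only cultures of the same strain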; details: S. cerevisiae rad50 strain growth inhibition; at 50.0 µM; active compounds read high
Procedure, shortened: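 Compounds were tested on a yeast strain with an engineered DNA damage repair alteration; the reported value is growth inhibition normalised to vehicle treatment.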

[2] = NCI Yeast Anticancer Drug Screen. Data for the mec2-1 strain (AID 157); details: S. cerevisiae mec2-1 strain, at 50.0 µM, active compounds read high
Procedure, shortened: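 Vehicle-treated cultures served as reference for growth inhibition of compound-exposed mec2-1 yeast.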

[3] = NCI Yeast Anticancer Drug Screen. Data for the sgs1 mgt1 strain (AID 161);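 also: 0% = growth of cultures given vehicle only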; details: S. cerevisiae sgs1 mgt1 strain, at 50.0 µM, active compounds read high
Procedure, shortened: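 Inhibition of yeast growth, normalised to vehicle-treated controls, is reported for a strain bearing genetic alterations in DNA damage repair.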

[4] = NCI Yeast Anticancer Drug Screen. Data for the cln2 rad14 strain (AID 165);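 also: 0% = growth equal to vehicle treated cultures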; details: S. cerevisiae cln2 rad14 strain, at 50.0 µM, active compounds read high
Procedure, shortened: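 Each compound was tested on cln2 rad14 yeast. Inhibition of growth was calculated against vehicle-exposed controls.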

[5] = NCI Yeast Anticancer Drug Screen. Data for the bub3 strain (AID 167); details: S. cerevisiae bub3 mutant strain, at 50.0 µM, active compounds read high
Procedure, shortened: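 Growth of a checkpoint-deficient yeast mutant is measured after compound exposure. Values represent inhibition relative to vehicle.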

[6] = NCI Yeast Anticancer Drug Screen. Data for the mlh1 rad18 strain (AID 175); details: S. cerevisiae mlh1 rad18 strain growth inhibition; at 50.0 µM; active compounds read high
Procedure, shortened: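 Vehicle-treated cultures served as the reference for growth inhibition in a yeast strain carrying DNA damage repair alterations exposed to each compound.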

Measured: growth inhibition

COc1ccc(CC(NC(=O)OCc2ccccc2)C(=O)O)cc1 (stereo unspecified)
inactive: [1] 1.15% | [2] 4.15% | [3] 2.7% | [4] -52.1% | [5] 18.7% | [6] 6.6%

COc1ccc(/C=C/c2cnc3ccccc3n2)cc1OC
inactive: [1] 28.8% | [2] -4.55% | [3] 58.4% | [4] 25.8% | [5] 45.4%
active: [6] 81%

CC1=CCS(=O)(=O)C1
inactive: [1] 22.4% | [2] 1.55% | [3] 12.2% | [4] 10.3% | [5] -4.1% | [6] 29%

Cc1ccn2c(=O)c(CCBr)c(C)nc2c1
inactive: [1] 12.8% | [2] -4.65% | [3] 5.25% | [4] 13.8% | [5] 6.05% | [6] 2.25%

COc1cc(C2=N/C(=C\C=C\c3ccccc3)C(=O)O2)cc(OC)c1OC
inactive: [1] 16.8% | [2] 16% | [3] 21.9% | [4] 18.9% | [5] 18.8% | [6] 16.9%

N#CC(=C1C=CC(=NOC(=O)c2ccccc2)C=C1)c1ccccc1
inactive: [1] -0.75% | [2] 1.2% | [3] 4.8% | [4] -5.75% | [5] -2.7% | [6] -6.85%

Cc1ccc(NC(=O)NCCCN2CCOCC2)cc1NC(=O)NCCCN1CCOCC1
inactive: [1] -11.8% | [2] -22.6% | [3] 3.85% | [4] 17.2% | [5] 8.3% | [6] 7.05%

Cc1cccc(N2CCC(O)C2)c1 (stereo unspecified)
inactive: [1] -5.3% | [2] 7.25% | [3] -0.1% | [4] 9.35% | [5] -6.9% | [6] -21.1%

CN(C)/N=N/c1nc2c(c(=O)n(C)c(=O)n2C)n1CC(O)CO (stereo unspecified)
inactive: [1] 11.4% | [2] 29% | [3] 22.1% | [4] -2.85% | [5] 2% | [6] 27.1%

CN1CCc2cc3c(cc2C(=O)Cc2ccc4c(c2C1)OCO4)OCO3
inactive: [1] -14.7% | [2] -13.8% | [3] -8.35% | [4] 10.4% | [5] -13.4% | [6] -27.3%

COc1ccc(NC(=O)COc2ccc(Cl)cc2Cl)cc1
inactive: [1] 22.9% | [2] 26.8% | [3] 31.4% | [4] 36% | [5] 33% | [6] 19.6%

NC(=O)OCC(COc1ccc(Cl)cc1)OC(=O)c1cc([N+](=O)[O-])cc([N+](=O)[O-])c1 (stereo unspecified)
inactive: [1] 29.2% | [2] 23.9% | [3] 20.4% | [4] 17.6% | [5] 14.3% | [6] 8.75%

CCN(CC)c1ccc2c(c1)Oc1ccc(N(C(C)=O)c3ccccc3)cc1C21OC(=O)c2ccccc21 (stereo unspecified)
inactive: [1] 25.5% | [2] 13.1% | [3] 29.6% | [4] 31% | [5] 51.4% | [6] 19.2%

CC(=O)OCC(=O)[C@@]1(O)CC[C@H]2[C@@H]3CCC4=CC(=O)CC[C@]4(C)[C@H]3C(=O)C[C@@]21C
inactive: [1] -25.1% | [2] -23.6% | [3] -6.85% | [4] 4.2% | [5] -17.9% | [6] -21.3%

CC(=O)Oc1ccccc1C1CCCCC1
inactive: [1] -1.7% | [2] -28.6% | [3] -2.5% | [4] 17.2% | [5] -11.9% | [6] 0.9%

COC(=O)CC1C2C=CN(C(=O)OC)N(C(=O)OC)C21 (stereo unspecified)
inactive: [1] -3.3% | [2] 4.25% | [3] 6.35% | [4] 10.8% | [5] 5.7% | [6] 3.9%

Nc1cccc(OCc2nc(N)nc(N)c2-c2ccc(Cl)cc2)c1
inactive: [1] -14% | [2] -14.4% | [3] -48.9% | [4] -6.6% | [5] -36% | [6] -20.9%

O=[N+]([O-])c1nccn1CCC[n+]1ccc2ccccc2c1
inactive: [1] -25.4% | [2] -7.7% | [3] -8.6% | [4] -2% | [5] -13.8% | [6] -17%

O=C(Cn1cc(I)c(C(=O)NCC(O)CO)n1)NCC(O)CO (stereo unspecified)
inactive: [1] -2.2% | [2] -8.7% | [3] -8.4% | [4] 26.9% | [5] -5.9% | [6] -9.25%

COc1ccc(NC(=O)Nc2cccc(Cl)c2C)c(OC)c1
inactive: [1] -0.9% | [2] 9.3% | [3] 32.8% | [4] -3.15% | [5] 9.85% | [6] 5.6%

N#CC1=C(N)C(c2ccccc2)(c2ccccc2)CC1
inactive: [1] 30.4% | [2] 29.6% | [3] 8.15% | [4] -0.45% | [5] 0.4% | [6] 35.7%

CCOC(=O)/C(=N/O)c1ccccn1
inactive: [1] 0.4% | [2] -8.65% | [3] -4.35% | [4] 16.2% | [5] -5.35% | [6] -3.8%

OCCN(CCO)c1ccc2c(C(F)(F)F)cc(C(F)(F)F)nc2n1
inactive: [1] 0.45% | [2] -8.25% | [3] 15.8% | [4] 0.7% | [5] 10.6% | [6] 16.1%

O=C1CNC(=O)N1CCCl
inactive: [1] 19.7% | [2] -4.7% | [3] -7.65% | [4] 6.3% | [5] 6.15% | [6] -6.7%

O=Nc1ccc(Br)cc1
inactive: [1] -8.2% | [2] 0.35% | [3] -11.7% | [4] 5.8% | [5] 13.1% | [6] -7.5%

N#CC(NCCc1ccccc1)c1ccccc1 (stereo unspecified)
inactive: [1] 2.45% | [2] -3.1% | [3] -32.8% | [4] -20.1% | [5] -56.7% | [6] -3.95%

Cc1ccc(C2(O)CC(c3ccc([N+](=O)[O-])o3)=NN2C(=O)COc2ccccc2Cl)cc1 (stereo unspecified)
inactive: [1] 46.1% | [2] -15.2% | [3] -0.45% | [4] 0.15% | [5] -1.9% | [6] -6.45%

C=CCSc1nc2c(=O)n(C)c(=O)n(C)c2n1C
inactive: [1] -11.3% | [2] -3.55% | [3] -6.85% | [4] -27.3% | [5] -6.8% | [6] 7.15%

O=C(O)CCc1ccc(NC(=O)CCl)cc1
inactive: [1] 4.05% | [2] 14.6% | [3] 17.3% | [4] 8.35% | [5] 5.45% | [6] 14.7%

C=CC(=O)OCC(C)(C)COC(=O)C=C
inactive: [1] 3.3% | [2] -34.5% | [3] -16.7% | [4] 16.1% | [5] 19.8% | [6] -12.6%

Cc1ccccc1C(=O)OCC(=O)c1ccc(-c2ccccc2)cc1
inactive: [1] -17.6% | [2] -9.4% | [3] -1.35% | [4] -37.5% | [5] 14% | [6] -20.7%

COc1ccc(N=Nc2ccc(OC)cc2C)c(C)c1
inactive: [1] 1.7% | [2] -2.3% | [3] 1.9% | [4] -4.7% | [5] 10% | [6] 7.15%

C=C1CC(CCCCC2CC(=C)C(=O)O2)OC1=O (stereo unspecified)
inactive: [1] 1.45% | [2] -15.8% | [3] -8.1% | [4] -104% | [5] -12.7% | [6] -24.6%

Cc1ccc2nc[nH]c(=O)c2c1
inactive: [1] -1.1% | [2] 13.3% | [3] 7.85% | [4] -70.6% | [5] 19.4% | [6] -12.8%

COC(=O)/C(C#N)=C/Sc1ccccc1
inactive: [1] 61.6% | [2] 33.7% | [3] 38% | [4] 7.2% | [5] 26.6% | [6] -7.7%

COc1ccc(S(=O)Cc2cc(OC)c(OC)c(OC)c2)cc1 (stereo unspecified)
inactive: [1] -7.9% | [2] -19.9% | [3] -61.7% | [4] -19.8% | [5] -14.3% | [6] -23.7%

CCOC(=O)C12CCC(=O)C=C1[C@@H](C)C(=O)CC2 (stereo partly specified)
inactive: [1] -20.1% | [2] -48.6% | [3] -41.1% | [4] -10.2% | [5] -34.7% | [6] -23.4%

CCCCOC(=O)CNC(=O)c1ccc(C)c(OCc2ccccc2)c1[N+](=O)[O-]
inactive: [1] 0.5% | [2] -6.1% | [3] 6.1% | [4] -19.6% | [5] 20.9% | [6] -17.6%

Cc1nsc2[nH]c(=O)n(Nc3ccc(O)cc3)c(=O)c12
inactive: [1] -13.6% | [2] 1.1% | [3] -18.7% | [4] 8.75% | [5] 5% | [6] -4.9%

COC(=O)C(=O)C(C(=O)C(=O)Nc1ccc(C)cc1C)c1nc2ccc(Cl)cc2[nH]c1=O (stereo unspecified)
inactive: [1] 4.35% | [2] -21.6% | [3] 9.2% | [4] -23.6% | [5] -22.4% | [6] 7.45%

O=C(COc1ccccc1)OC1CCCC1
inactive: [1] 17.6% | [2] -13.4% | [3] -9.8% | [4] -1.9% | [5] -3.05% | [6] 4.55%
